Screens (PubChem)
HSF-1 act = HSF-1 activators, primary screen, NIH3T3-HGL cells, MG132 stress, luminescence, single point; NIH3T3-HGL HSF-1 luciferase reporter, 8 h; 100% = twice DMSO control signal; activation, % at 9 µM; actives 1.7% (n = 300,000); AID 504408, 2011;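 active = mean replicate activation of at least 50% with a set share of replicates each reaching 50%; inconclusive = only one of those two conditions met; inactive = mean below 50% and too few replicates reaching it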
HSP90 inh = HSP90 inhibitors, primary screen, cell lysate, luminescence. Heat shock protein HSP 90 (rabbit reticulocyte lysate; luciferase refolding). Rabbit reticulocyte lysate, luciferase refolding luminescence, 3 h. inhibition, % at 5.6 µM. actives 0.91% (n = 290,000). AID 1789, 2009;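 active = inhibition above the screen-wide mean plus 3 SD, computed separately per campaign, cut at about 16% in these data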;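 also: inhibitors lower the luminescence because luciferase stays unfolded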
NR0B1 inh = DAX1 (NR0B1) inhibitors, primary screen, cell-based, HEK293, Gal4-DAX1, luciferase luminescence | Nuclear receptor subfamily 0 group B member 1 (Homo sapiens), P51843 | HEK293 Gal4-DAX1 luciferase reporter | inhibition, % at 6.75 µM | actives 0.99% (n = 340,000) | AID 504766, 2011;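 active = inhibition above the mean over all tested compounds plus 3 SD, cut at about 4.2% in these data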;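 also: inhibition shows as a rise in luminescence from relieved DAX1 repression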
Target sequence (P51843 207-470 limits assumed): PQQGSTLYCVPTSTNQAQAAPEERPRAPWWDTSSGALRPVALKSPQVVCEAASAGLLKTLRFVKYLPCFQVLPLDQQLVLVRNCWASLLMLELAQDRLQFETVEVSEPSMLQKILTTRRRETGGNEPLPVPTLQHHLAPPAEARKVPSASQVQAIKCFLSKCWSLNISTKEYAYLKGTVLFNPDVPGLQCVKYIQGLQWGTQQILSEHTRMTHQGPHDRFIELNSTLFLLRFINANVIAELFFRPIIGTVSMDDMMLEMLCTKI
AHR activator = AHR activators, primary screen, cell-based, luminescence, luciferase reporter, human | AHR-responsive luciferase reporter cells | activation, % at 5 µM | actives 2.5% (n = 320,000); in the data active = activation above about 47%
GAA850 FXN act = FXN promoter activators, primary screen, cell-based, luciferase luminescence, HEK293 lucGAA850 | HEK293 lucGAA850 FXN promoter luciferase reporter, 24 h; percent of 10 µM SAHA response | activation, % at 6 µM | actives 0.56% (n = 360,000);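 active = activation above the average of all compounds screened plus 3 SD, cutoff fixed separately per campaign, cut at about 7.5% in these data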
HSF1 inhib = HSF1 inhibitors in luciferase reporter cells, primary screen, cell-based, NIH3T3, luminescence. actives 0.77% (n = 300,000). NIH3T3-HGL HSE-luciferase, MG132-induced, luminescence 8 h; active compounds read low. activity change, negative = inhibition, % at 7.5 µM (by protocol);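 active = more than half of replicate wells show activity change below -50%, luminescence cut by over half; inconclusive = some wells, but at most half, below -50%; inactive = no replicate well below -50%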;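 also: luciferase reports HSF-1 transcriptional activity via heat shock element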
Large screens that a line does not name were inactive. Shown are actives, neighbours in structure and some others; about 5.9% of the full set was active somewhere.

CC(=O)Nc1sc(C)c(C)c1C(=O)OCC(=O)NC(C)c1ccccc1 (stereo not given)	none (no result: HSF-1 act, HSP90 inh, AHR activator, HSF1 inhib)
Cc1ccc(NC(=O)CN2C(=O)NC(C)(CC(C)C)C2=O)c(Br)c1 (stereo not given)	none (no result: HSF-1 act, HSP90 inh, HSF1 inhib)
CCc1ccc2c(COC(=O)C3CSC4(C)CCC(=O)N34)cc(=O)oc2c1 (stereo not given)	none (no result: HSF-1 act, HSP90 inh, HSF1 inhib)
CC(=O)Oc1cccc(C2C3=C(CC(C)(C)CC3=O)Nc3ccccc3N2C(C)=O)c1 (stereo not given)	none
CCCc1ccc(NC(=O)C2CCCN(c3cnccn3)C2)cc1 (stereo not given)	HSF-1 act 61, AHR activator 48
Cc1nnc(SCC(=O)N2CCCC(N3CCN(c4ccc(F)cc4)CC3)C2)o1 (stereo not given)	none
Cn1cc([N+](=O)[O-])c(C(=O)Nc2ccc(Br)cn2)n1	HSF-1 act 53
C/C(CC(=O)Nc1ccc(N(C)C)cc1)=N\NC(=O)c1ccccn1	none (no result: HSF-1 act, HSF1 inhib)
O=C(N1CCOCC1)C12CCC3CC(CC(C3)C1)C2	HSF1 inhib -54
O=C(COC(=O)CNC(=O)c1ccc(Cl)c([N+](=O)[O-])c1)NC(=O)c1ccccc1	AHR activator 57
FC(F)(F)c1cc(Cl)c2nnc(C(F)(F)Cl)n2c1	none
O=C(Nc1cc(Cl)ccc1Cl)c1noc2c1CCCC2	AHR activator 75 (no result: HSP90 inh)
O=C(CN(CC1CCCO1)C(=O)CNS(=O)(=O)c1ccc(F)cc1)NCc1ccc(F)cc1 (stereo not given)	none
CCOc1ccccc1NC(=O)CSc1ccc2nnc(-c3cccnc3)n2n1	none
Cc1nn(-c2ccccc2)c2nc3c(cc12)C(=O)CCC3	AHR activator 55.0
CCc1ccc(-n2cc(-c3ccc([N+](=O)[O-])cc3)[nH]c2=S)cc1	HSF-1 act inconclusive
Cc1ccc(NC(=O)C2=NNC(=O)CC2)cc1F	none
COc1cc(OC)cc(C(=O)NCC(=O)OCc2cc(=O)oc3cc(OC)ccc23)c1	none
CN1CCN(C(=O)CC2C(=O)NCCN2Cc2ccc(-c3ccccc3)cc2)CC1 (stereo not given)	none
N#Cc1c(NC(=O)c2cnn3cccnc23)sc2c1CCCC2	none
CC1CC(C)CN(S(=O)(=O)c2ccc(Oc3ccc([N+](=O)[O-])cc3)cc2)C1 (stereo not given)	none
O=C(CNc1cccc2ccccc12)N/N=C/c1ccc([N+](=O)[O-])cc1	HSF-1 act 77
CCOC(=O)c1c(C)[nH]c(C(=O)N/N=C/c2ccc(Br)cc2)c1C	AHR activator 67
Nc1cccc(/C=C/c2ccncc2)c1	HSF-1 act 54
COc1ccc(NC(=O)CS(=O)c2ccc(Cl)c(Cl)c2)cc1 (stereo not given)	none
O=C(O)c1ccc(NC(=O)c2ccc(Cl)cc2)c(NC(=O)c2ccc(Cl)cc2)c1	none
COCCN(Cc1cc2cc(C)ccc2n2nnnc12)C(=S)Nc1ccc(OC)cc1	none (no result: HSF-1 act, HSP90 inh, AHR activator, HSF1 inhib)
Cn1c(SCC(=O)N=Nc2c(O)[nH]c3ccccc23)nc2ccccc21	none (no result: NR0B1 inh, GAA850 FXN act)
O=C(CSc1nnc(C2COc3ccccc3O2)o1)NC1CCCCC1 (stereo not given)	none
O=C(/C=C/c1ccc(Cl)c(Cl)c1)NC1=NCCS1	HSF-1 act 53.8
Cc1oc2c(c1C(=O)c1ccccc1)C(=O)C(=O)c1ccccc1-2	AHR activator 64
CCCNC(=O)/C=C/c1ccc(C(C)C)cc1	NR0B1 inh 5.0
Cc1n[nH]c(C)c1CCOc1ccc(C(C)C)cc1	HSF-1 act 99.6
Clc1ccc(-c2nc(NCCCN3CCOCC3)c3ccccc3n2)cc1	AHR activator 70.7 (no result: NR0B1 inh)
Nc1[nH]c(N=NC(=O)c2ccc(F)cc2)c2ccccc12	none
Cc1ccc(C)c(-n2c(CNC(=O)c3ccco3)nnc2SCC(=O)N2CCc3ccccc32)c1	HSF-1 act 58
Cc1cc(N2CCN(c3ncccn3)CC2)nc2c(C)cccc12	AHR activator 72
Cc1ccc(OCCn2cnc3ccccc3c2=O)c([N+](=O)[O-])c1	HSF-1 act 58
CCC(CC)NC(=O)C1CCN(c2ccc(S(=O)(=O)N3CCOCC3)cc2[N+](=O)[O-])CC1	none (no result: HSF-1 act, HSP90 inh, HSF1 inhib)
Nc1ccccc1C#Cc1ccc([N+](=O)[O-])cc1	none (no result: HSP90 inh)
COC(=O)CCCC(=O)N1CCCC(CCC(=O)NCc2ccc(F)c(F)c2)C1 (stereo not given)	none
COc1cc([C@H]2Oc3c(OC)cc(CCCO[C@@H]4O[C@H](CO)[C@@H](O)[C@H](O)[C@H]4O)cc3[C@@H]2CO)ccc1O	NR0B1 inh 4.7 (no result: HSF-1 act, HSP90 inh, HSF1 inhib)
CC(=O)Nc1ccc(S(=O)(=O)Oc2cccc(N3C(=O)C4CCCCC4C3=O)c2)cc1 (stereo not given)	none
O=C(Nc1nc2cc3c(cc2s1)OCCO3)c1ccc([N+](=O)[O-])o1	HSF-1 act 104
CC(C)c1ccc(NC(=O)C2=NNC(=O)CC2)cc1	NR0B1 inh 5.3
CC1(C)Cc2c(sc3nc(-c4ccccc4)oc(=O)c23)CO1	none
COc1ccc(C(=O)N/N=C(\C)CC(=O)Nc2ccc(N(C)C)cc2)c(OC)c1	NR0B1 inh 4.7
CC(C)CNC(=S)NNC(=O)CC(C)O (stereo not given)	none
COCCn1c(-c2cccs2)nc2nc3ccccc3nc21	none
CCSC1(SCC)N=C(N)C2(C#N)C(c3ccccc3)NC3=C(CCC3)C12C#N (stereo not given)	none
CC(C)(C)OC(=O)n1cc(/C=N/NC(=O)c2ccco2)c2ccccc21	none
O=c1cc(CSc2ccc(Cl)cc2)nc(-c2ccccn2)[nH]1	HSF-1 act 136
O=C(/C=C/C=C/c1ccc2c(c1)OCO2)N1CCCCC1	NR0B1 inh 5.3 (no result: HSF-1 act, HSP90 inh, HSF1 inhib)
CSc1ccccc1NC(=O)CN(C)CC(=O)Nc1ccc(N2CCOCC2)cc1	none
CC(C)(O)CNC(=O)C(Cc1ccccc1)N1C(=O)c2ccccc2C1=O (stereo not given)	none
COc1ccc(NC(=O)C/C(C)=N/NC(=O)c2cnccn2)cc1	none
Clc1ccc(-c2nnc(-c3ccccc3Cl)o2)cc1	AHR activator 49
OC(COc1ccc2ccccc2c1Br)Cn1ccnc1 (stereo not given)	AHR activator 70.0
Cc1ccc(NC(=O)CN(C)C(=O)Cn2ncc(Cl)c(Cl)c2=O)cc1	HSF-1 act 52
Cc1ccc(S(=O)(=O)Oc2cccc(N3C(=O)C4CC=CCC4C3=O)c2)cc1 (stereo not given)	NR0B1 inh 8.0
O=C(CNS(=O)(=O)c1ccccc1F)Nc1ccc(N2CCOCC2)cc1	HSF1 inhib -88
CCOC(=O)C(CC)Sc1ccc2nnc(-c3cccnc3)n2n1 (stereo not given)	HSF1 inhib -72
Cc1ccc(-c2nnc(SCC(=O)Nc3nccs3)n2N)cc1	HSF1 inhib -60.7
COc1cc(NC(=S)NC(C)(C)C)c(OC)cc1Cl	HSF-1 act 63.4
